D3 ag: qHTS of D3 Dopamine Receptor Agonist: qHTS; D(3) dopamine receptor (Homo sapiens), P35462; AID 652048, 2013; max activation, %; D3R DiscoveRx beta-arrestin cells, luminescence, 90 min; 0.58% of 410,000 active; in the data active means max activation above about 30%; further: 0% is about no effect
Target sequence (P35462 whole entry, looked up): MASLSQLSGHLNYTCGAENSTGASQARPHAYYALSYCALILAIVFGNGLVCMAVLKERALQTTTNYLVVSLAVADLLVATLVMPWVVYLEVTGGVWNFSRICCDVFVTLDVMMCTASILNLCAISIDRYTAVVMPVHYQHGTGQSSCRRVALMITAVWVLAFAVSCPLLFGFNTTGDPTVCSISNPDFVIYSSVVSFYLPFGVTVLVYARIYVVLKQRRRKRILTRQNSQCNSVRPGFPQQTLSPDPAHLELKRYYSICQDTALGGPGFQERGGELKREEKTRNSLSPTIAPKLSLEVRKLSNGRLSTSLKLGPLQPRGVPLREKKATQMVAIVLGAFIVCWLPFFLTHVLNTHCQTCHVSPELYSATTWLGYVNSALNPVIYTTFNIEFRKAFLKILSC
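Agonist mode: compounds and dopamine controls were applied to plated cells for 90 min at 37 degrees C after an overnight attachment at 1500 cells/well. Luminescent read-out followed 30 - 60 minutes at room temperature with DiscoveRx detection reagent.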
DRD3 antagonist: qHTS of D3 Dopamine Receptor Antagonist: qHTS; 2.5% of 360,000 active; AID 652054, 2013; D(3) dopamine receptor (Homo sapiens), P35462; D3R cells, DiscoveRx beta-arrestin luminescence, antagonist mode; hits give low values; max response, negative = inhibition, %; in the data active means max response below about -50%; inconclusive means no clear call, values can overlap the other calls; further: on the % scale 0 is the no-effect control and ±100 the full control effect
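Cells expressing the human receptor were seeded at 1500 cells/well, incubated overnight at 37 degrees C in 5% CO2, then exposed to library compounds with dopamine controls for 90 minutes at 37 degrees C before luminescent detection.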
B2AR arrestin: qHTS assay of beta-arrestin-biased ligands of beta2-adrenergic receptor. Beta-2 adrenergic receptor (Homo sapiens), P07550. beta-arrestin recruitment to beta2AR, cell-based reporter. Potency, µM (series often up to 46.1 µM), for the others: at the top dose activation, usual class: activators. 0.02% of 330,000 active;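 further: potency means the concentration at half of the fitted maximal effect; 0% = DMSO controls and full agonism = EC100 isoproterenol or metaproterenol; nearly all actives have a fitted effect of over 65% in size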
RGS4 inhibitor: Inhibitors of Regulator of G Protein Signaling (RGS) 4: qHTS; Transcreener GDP fluorescence polarization, RGS4-accelerated GTP hydrolysis; Regulator of G-protein signaling 4 (Homo sapiens), P49798; 0.039% of 390,000 active; Potency, µM (top dose mostly 114 µM), without a hit: at the top dose activity change, negative = inhibition, most hits filed as inhibitors; AID 504845, 2011; further: potency means the concentration at half of the fitted maximal effect; on the % scale 0 is the no-effect control and ±100 the full control effect; nearly all actives have a fitted effect of over 75% in size
Target sequence (P49798 whole entry, looked up): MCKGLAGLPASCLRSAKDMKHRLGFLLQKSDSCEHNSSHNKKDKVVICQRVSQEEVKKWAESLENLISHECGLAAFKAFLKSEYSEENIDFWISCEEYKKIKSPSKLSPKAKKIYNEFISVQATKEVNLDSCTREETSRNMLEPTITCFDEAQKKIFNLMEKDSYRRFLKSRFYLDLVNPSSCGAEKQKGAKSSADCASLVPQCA
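MLSMR compounds (23 nl, pin-transferred) preincubated 10 min at room temperature with a 500nM (2x) first reagent, then RGS4 at 900nM (2x) plus Transcreener GDP mix added; fluorescence polarization (620/688 nm) read before and after 90 min at 30 °C.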
BRCA1 expr act: qHTS Assay to Identify Small Molecule Activators of BRCA1 Expression; MCF7-BRCA1-FFLuc reporter, luminescence, 48 h; response scale: scaled: vehicle 0%, 10 µM genistein 100%; Potency, µM (highest dose often 46.1 µM), without a hit: at the top dose activation, actives largely listed as activators; 1.1% of 380,000 active; AID 624202, 2012; further: potency means the concentration at half of the fitted maximal effect; nearly all actives have a fitted effect of over 80% in size
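Luminescence from a BRCA1-driven firefly luciferase in MCF7 cells was read after 48 h compound exposure at 37 C. Data normalized against DMSO and a 10microM genistein activation control, then curve-fitted across the titration.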
PTHR1 ag: qHTS for PTHR1 Agonists: Primary Screen; Parathyroid hormone/parathyroid hormone-related peptide receptor (Homo sapiens), Q03431; HEK293 GP2 PTHR1 cells, GloSensor cAMP luminescence, 1 h; Potency, µM (series often up to 115 µM), for the others: top-dose activation, usual class: activators; 0.075% of 410,000 active; further: potency means the concentration at half of the fitted maximal effect; nearly all actives have a fitted effect of over 55% in size
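HEK-293-derived GP2 cells expressing PTHR1 and a GloSensor cAMP reporter, 3,000/well, plated overnight, given luciferin plus IBMX (each 0.5 mM as added) for 1 h at 37 °C, then compound for 1 h at 37 °C. Luminescence was read after 15 min at room temperature.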
The depositor's hits bear a star; i = inactive; ? = inconclusive; · = not tested or not shown; ! = not confirmed by another sample; [ ] = dose if it differs, or a comment. A selection: hits, their analogues and other compounds. The true share with any hit is near 3.7%. Unless noted, the call rests on the fitted dose curve; in most records, active means well fitted curve in the direction sought with a large enough effect; inconclusive means small, poorly fitted or top-dose-only effect, or another doubt; inactive means no such curve, though single readings can be large; an effect the other way counts as inactive or inconclusive.

SMILES	D3 ag	DRD3 antagonist	B2AR arrestin	RGS4 inhibitor	BRCA1 expr act	PTHR1 ag
CCc1nc2ccc(C(=O)NCc3cccs3)cn2c1N(CC)CCOC	0	14	·	·	11%	-5%
CC(=O)N1CCCc2cc(S(=O)(=O)N(Cc3ccccc3)C(C)C)ccc21	5	·	·	-27%	·	-22%
COc1ccc(NS(=O)(=O)c2cc(C(=O)N3CCN(C/C=C/c4ccccc4)CC3)ccc2C)cc1	49*	-8	0%	0%	-79%	-34%
C#CC1(NC(=S)Nc2cccc(OC)c2)CCCCC1	3	33	·	·	0%	-22%
CCN(Cc1ccccc1)C(=O)Cn1cc(S(=O)(=O)NC)c(S(=O)(=O)NC)c1	0	-52*	0%	14%	-5%	-26%
c1ccc2c(c1)CCN(c1ncnc3nc[nH]c13)C2	3	0	0%	-24%	3.5µM*!	-13%
CN1OC[C@@H]2CN(S(=O)(=O)c3cccc(C(F)(F)F)c3)[C@H](c3ccc(N4CCCCC4)cc3)C[C@@H]21	2	78	·	·	11%	i
O=C1C=CC(=O)N1c1ccc2c(c1)C(NC(=O)C(F)(F)F)c1ccccc1-2 (stereo unspecified)	-26	-62*	·	?	-52%	-7%
Cc1cc(C)n(-c2nc(C)c(C)c(=O)n2CC(=O)Nc2ccc([N+](=O)[O-])cc2)n1	-2	·	·	10%	·	-4%
O=C1C=C(O)c2cccc3cccc1c23	-9	-76*	0%	?	3%	i
O=C(COC(=O)c1cccc([N+](=O)[O-])c1)c1ccc(OCc2ccccc2)cc1	0	-10	-1%	-17%	5µM*	-2%
O=C(Nc1sc2c(c1C(=O)O)CCCCC2)c1ccccc1	-14	-19	-1%	-45%	-15%	-35%
CC1CCN(CCc2nc3cc(NC(=O)COc4ccc([N+](=O)[O-])cc4)ccc3n2C)CC1	-28	?	0%	-9%	-34%	-21%
Cc1ccccc1NC(=O)/C(=C\c1cccs1)NC(=O)c1ccccc1	-8	-54*	-1%	24%	-10%	-58%
O=C(NCCc1ccccc1)c1ccc(CSc2nc3ccncc3n2Cc2cccc(F)c2)cc1	-23	·	·	0%	·	-4%
O=C(NCCNC(=O)c1ccccc1)c1ccccc1	0	-1	0%	0%	-1%	-8%
CC(C)c1cc(C(=O)N2CCCC(Nc3ccc(F)cc3)C2)nc(N)n1 (stereo unspecified)	3	16	0%	16%	-18%	-11%
CCS(=O)(=O)c1nc(S(=O)(=O)c2ccc(C)cc2)c(N2CCCC2)s1	-8	-15	0%	23%[56.9 µM]	-7%	-36%
O=C(Nc1cccc(-c2cnc3ccccc3n2)c1)c1ccccc1	9	47	0%	25%	18%	i
CCCCc1c(O)c2ccccc2n(CCCC)c1=O	0	25	-1%	2%	-9%	i
O=C(c1cc(-c2ccncc2)nc2ccc(Cl)cc12)N1CCN(C(=O)C2CCCO2)CC1 (stereo unspecified)	2	17	-2%	-15%	-20%	i
Cc1ccc(S(=O)(=O)/N=C2\C=C(Nc3ccc(O)cc3)C(=O)c3ccccc32)cc1	-13	-94*	0%	-28%	-91%	-30%
COc1cc(NC(=O)C2CCN(S(=O)(=O)c3ccc4[nH]c(=O)oc4c3)CC2)cc(OC)c1	-9	8	0%	21%[11.4 µM]	0%	0.77µM*
O=C(NNC1=NCCC1)c1cccc(Br)c1	-2	-58*	-1%	5%	1%	-19%
COc1cc(C)ccc1OCCCOc1ccccc1Cl	-4	-10	0%	-1%	13µM*	-11%[57.5 µM]
SMILES	D3 ag	DRD3 antagonist	B2AR arrestin	RGS4 inhibitor	BRCA1 expr act	PTHR1 ag
CCCCC/C(C=O)=C\c1ccccc1	3	·	·	·	·	·
N#Cc1ccc(C(S(=O)(=O)Cc2ccccc2)S(=O)(=O)Cc2ccccc2)cc1	3	0	·	·	1%	-29%
CC(=O)Nc1ccc(C(=O)OCC(=O)N(Cc2ccccc2)C(C)(C)C)cc1	4	-9	0%	-19%	5%	i
COc1ccc(C(C)(C)C)cc1NC(=O)COC(=O)c1cc(SC)ccc1Cl	-14	-18	0%	-6%	-47%	-9%
CCSc1nnc(NC(=O)c2nc(S(=O)(=O)Cc3ccc(F)cc3)ncc2Cl)s1	-18	-68*	0%	-50%	-89%	-24%
O=C(CSc1nnc(C2CCCCC2)o1)Nc1ccccc1Cl	5	2	0%	-21%	10µM*	-37%
CCC(=O)N1CCc2cc(Br)cc(S(=O)(=O)CCC(=O)Nc3ccc(C)c(F)c3)c21	-5	·	·	4%	·	i
Cc1cc(Br)cn2c(Cc3ccccc3)c(-c3ccc(Cl)cc3)nc12	-6	-19	·	·	-19%	-18%
O=C(CCC1CCCCC1)NCc1ccc(F)cc1	-18	-3	6%	-36%	24%	-27%
CC(Oc1cc2oc(=O)cc(-c3ccccc3)c2cc1Cl)C(=O)NCC1CCC(C(=O)O)CC1 (stereo unspecified)	3	24	-1%	-27%	-4%	-14%
COc1ccc(NC(=O)CSCC(=O)Nc2sccc2C#N)cc1	-8	-19	-2%	-50%	-13%	1%
COc1ccc2[nH]c(C(=O)Nc3ccc(C)c(F)c3)cc2c1	-8	-9	-2%	-5%	3.5µM*	-4%
OCCN1CCN(CC/C=C2/c3ccccc3CSc3ccccc32)CC1	-22	-105*	·	-1%	-20%	-23%
C=C[C@]1(C)C[C@@H](OC(=O)CO)[C@]2(C)[C@H](C)CC[C@]3(CCC(=O)[C@H]32)[C@@H](C)[C@@H]1O	6	·	·	·	·	·
COC(=O)C1=C(C)NC(=O)/C1=C\c1cc(C)n(-c2ccccc2)c1C	5	-11	0%	-18%	7.1µM*	-10%
COc1cccc(NC(=O)NCc2ccccc2Cl)c1	-6	-26	·	6%	13µM*	-9%
Oc1c(Br)cc(Br)cc1CNc1cccc2cccnc12	-3	-58*	0%	?	-64%	-49%
CCCCCCOC(=O)C(C#N)c1nc2ccccc2nc1N1CCOCC1 (stereo unspecified)	1	6	0%	20%	-15%	-8%[57.5 µM]

High-throughput results (PubChem)
